# In the library only some 2.5% were active in any assay of this set; here they are far more common.
# NFkB SMM: binds human NF-kappa-B p105 on microarray; 1.3% of 17,000 active; Small molecule microarray, anti-His fluorescence binding; calls only;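 active means spot fluorescence over background significantly raised, with a chance value under 7% in all four replicate spots of the compound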;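 further: probe protein is his-tagged human p50 processed subunit at 1 µg/ml; raw spot fluorescence signals with no normalization applied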
# STAT3 binder: binds human STAT3 on microarray | P40763 | Small molecule microarray, His-STAT3 binding, anti-His fluorescence | calls only | 0.2% of 17,000 active | AID 624138;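 active means compounds whose four printed spots each show fluorescence over background unusually high for their array block, chance value under 7%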
# c-Myc SMM: binders of human c-Myc | P01106 | small molecule microarray, His-c-Myc binding, anti-His fluorescence | calls only | 1.5% of 17,000 active;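 active means spot fluorescence over background with P-value below 7% in all four replicate spots, showing protein binding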;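 further: score is binary with 100 for all four spots passing and 0 otherwise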
# Target sequence (P01106 whole entry, looked up): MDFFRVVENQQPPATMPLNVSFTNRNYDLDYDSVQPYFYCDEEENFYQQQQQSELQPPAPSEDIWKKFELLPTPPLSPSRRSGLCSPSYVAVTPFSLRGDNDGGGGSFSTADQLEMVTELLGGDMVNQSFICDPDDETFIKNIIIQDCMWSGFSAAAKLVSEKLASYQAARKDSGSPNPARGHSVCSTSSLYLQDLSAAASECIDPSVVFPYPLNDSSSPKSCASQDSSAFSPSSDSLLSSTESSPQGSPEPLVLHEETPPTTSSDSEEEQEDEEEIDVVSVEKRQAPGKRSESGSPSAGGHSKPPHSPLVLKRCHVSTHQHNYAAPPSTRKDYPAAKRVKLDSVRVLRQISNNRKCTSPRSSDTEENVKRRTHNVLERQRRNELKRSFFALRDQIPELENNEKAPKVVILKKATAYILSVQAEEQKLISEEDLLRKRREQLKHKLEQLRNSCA
# p53 mut binder: binds human mutant p53 on microarray; calls only; 0.4% of 17,000 active; small molecule microarray binding, anti-GST fluorescence;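 active means compounds whose four printed spots each glow above background more than chance allows, each with a p-value under 7%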
# * = called active by the depositor; i = inactive; + = active, no number.
SMILES,NFkB SMM,STAT3 binder,c-Myc SMM,p53 mut binder
Cc1noc(C)c1NC(=O)Nc1ccc2c(c1)C(=O)N([C@@H](C)CO)C[C@@H](C)[C@H](CN(C)C(=O)C1CCCCC1)OCCCC[C@H](C)O2,+,i,+,i
C[C@@H]1CCCCO[C@H](CN(C)C(=O)CCC(F)(F)F)[C@H](C)CN([C@@H](C)CO)C(=O)c2cc(NC(=O)CCC(F)(F)F)ccc2O1,+,i,i,i
O=C(N[C@@H](Cc1ccccc1)Cn1cc(CN2C(=O)COC[C@H]2c2ccccc2)nn1)c1ccccc1,i,i,i,+
C[C@H](CO)N1C[C@H](C)[C@@H](CN(C)CC2CC2)Oc2c(NC(=O)Nc3ccc(C(F)(F)F)cc3)cccc2C1=O,i,i,i,i
COc1ccc(C(=O)Nc2ccccc2C(=O)N2CCN(CCO)CC2)cc1,i,i,i,i
CNC[C@@H]1Oc2ncc(C#Cc3ccccc3)cc2C(=O)N([C@H](C)CO)C[C@@H]1C,+,i,+,i
CCn1c2ccccc2n2c(SCCOc3ccc(C)cc3)nnc12,i,i,i,i
CC#CCOC(=O)C1=CCCN(C)C1,+,+,+,i
c1ccc(-c2cn3c4ccccc4n(CCN4CCOCC4)c3n2)cc1,i,i,+,i
C[C@H]1CCCCO[C@@H](CN(C)C(=O)C2CCCCC2)[C@@H](C)CN([C@@H](C)CO)C(=O)c2cc(NS(=O)(=O)c3ccccc3)ccc2O1,i,i,i,i
COc1cc(CNCc2ccccc2)cc(I)c1OCC#N,i,i,i,i
NC(=O)[C@@H]1[C@H]2C(=O)O[C@H](c3ccccc3)[C@H](c3ccccc3)N2[C@H](c2ccc(OCCO)cc2)[C@@]12C(=O)Nc1ccc(C#CC3(O)CCCCCC3)cc12,i,i,i,i
Cn1c(SCC(=O)Nc2ccc(Br)cc2)nnc1-c1ccccn1,i,i,i,i
COc1ccc(S(=O)(=O)N(C)CCc2ccccn2)cc1,+,+,+,i
COC(=O)[C@H]1CC[C@H](OC(C)=O)[C@]2(C)CC[C@@H](C(C)C)[C@@H](OC(=O)/C=C/c3ccccc3)C12 (stereo partly specified),+,i,+,i
O=C(CSc1ccc([N+](=O)[O-])cn1)N1CCc2ccccc21,i,i,i,i
CCOC(=O)c1c(NC(=O)C2(C)Cc3ccccc3C(=O)O2)sc(C)c1C (stereo unspecified),i,i,i,i
Cc1cc(O)c(Cc2c(O)cc(C)oc2=O)c(=O)o1,i,i,i,i
CCc1ccc(S(=O)(=O)NCC(=O)O)cc1,+,i,+,i
CC(C)NC(=O)Nc1ccc2c(c1)C(=O)N([C@H](C)CO)C[C@@H](C)[C@H](CN(C)Cc1ccccc1)OCCCC[C@@H](C)O2,i,i,i,i
C[C@@H]1CN([C@H](C)CO)C(=O)Cc2cc(NC(=O)Nc3ccc(C(F)(F)F)cc3)ccc2O[C@@H]1CN(C)Cc1ccncc1,+,i,+,i
COc1ccccc1-c1nnc(SCC(=O)Nc2ccccc2-c2ccccc2)n1C,i,i,i,i
O=C(NCc1ccccc1)[C@@]1(Cc2ccccc2)N=C(c2ccc(OCCCO)cc2)O[C@H]1c1ccccc1,i,i,i,+
C[C@H](CO)N1C[C@H](C)[C@H](CN(C)C(=O)Nc2ccccc2)Oc2ncc(-c3cccc(C(F)(F)F)c3)cc2C1=O,+,i,+,i
C[C@H](CO)N1C[C@H](C)[C@@H](CN(C)C(=O)CCC(F)(F)F)OCCCC[C@H](C)Oc2ccc(NS(=O)(=O)c3ccccc3)cc2C1=O,i,i,i,i
SMILES,NFkB SMM,STAT3 binder,c-Myc SMM,p53 mut binder
C[C@@H]1CCCCO[C@@H](CN(C)C(=O)CCC(F)(F)F)[C@@H](C)CN([C@H](C)CO)C(=O)c2cc(NS(=O)(=O)c3ccccc3)ccc2O1,i,i,i,i
COC(=O)C(C)Sc1ncnc2scc(-c3ccc(Cl)cc3)c12 (stereo unspecified),i,i,i,i
COc1cc2c(cc1OC)CN(C(=O)[C@H]1[C@@H]3C(=O)O[C@@H](c4ccccc4)[C@@H](c4ccccc4)N3[C@@H](c3ccc(OCCO)cc3)[C@]13C(=O)Nc1ccc(C#CC4=CCCCC4)cc13)CC2,+,i,i,i
C[C@H](CO)N1C[C@H](C)[C@H](CN(C)S(C)(=O)=O)OCCCC[C@H](C)Oc2ccc(NS(=O)(=O)c3ccccc3)cc2C1=O,+,i,i,i
O=[N+]([O-])c1ccc(NCCNCCO)cc1,i,i,i,+
C[C@H]1CN([C@@H](C)CO)C(=O)c2cccc(NC(=O)NC3CCCCC3)c2O[C@@H]1CN(C)C(=O)Nc1ccc(C(F)(F)F)cc1,+,i,+,i
C[C@@H]1CCCCO[C@@H](CN(C)S(C)(=O)=O)[C@@H](C)CN([C@@H](C)CO)C(=O)c2cc(NS(=O)(=O)c3ccccc3)ccc2O1,i,i,i,i
COc1ccccc1N1CCN(CCC(=O)Nc2ccc(Br)c(C)c2)CC1,i,i,i,i
CCCN(C)C[C@H]1OCCCC[C@@H](C)Oc2ccc(NS(=O)(=O)c3ccc(OC)cc3)cc2C(=O)N([C@H](C)CO)C[C@H]1C,i,i,i,+
COc1cc(NC(=O)C(C)Oc2ccccc2)c(Cl)cc1NC(=O)c1ccc(Cl)cc1 (stereo unspecified),i,i,i,i
CN(C)CCCNc1c([N+](=O)[O-])c(=O)n(C)c2ccccc12,i,i,i,i
C[C@H](CO)N1C[C@H](C)[C@@H](CN(C)C(=O)CCC(F)(F)F)OCCCC[C@H](C)Oc2ccc(NC(=O)CCC(F)(F)F)cc2C1=O,i,i,i,i

# From PubChem BioAssay
